# Most compounds without a hit are left out; they make up all but 0.98% or so of the library.
# RTF Ca sens act – cardiac RTF calcium sensitization; AID 493008; P19429+P45379; activation, % at 7.2 µM; 340,000 tested, 0.24% active; IANBD-labeled TnC RTF fluorescence at EC20 calcium; 0% EC20 calcium, 100% full calcium;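 active = activation above the mean over all tested compounds plus 3 SD, cut at about 30% in these data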;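 note: rise in fluorescence read as greater calcium sensitivity of cardiac thin filaments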
# LANA-H2B inh – blocks KSHV LANA binding to histone H2A/H2B. Q9QR71. cell-free LANA-H2A/H2B peptide, fluorescence polarization. inhibition, % (concentration not given with the values). 320,000 tested, 0.6% active. AID 2629; in the data active = inhibition mostly above about 10%, no sharp cut-off; inactive = mostly below about 6.7%
# RTF Ca sens inh – cardiac RTF calcium desensitization. inhibition, % at 7.15 µM. IANBD-labeled cardiac RTF, Ca2+ fluorescence. P19429+P45379. 340,000 tested, 0.12% active. AID 493244;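 active = inhibition above the mean inhibition of all tested compounds plus 3 SD, cut at about 17% in these data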;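 note: assay run at fixed EC70 calcium of 1.6 mM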
# Keap1 Nrf2 FP – disrupts human Keap1 binding to Nrf2 peptide; Q14145; Keap1 Kelch-Nrf2 peptide fluorescence polarization, 1536-well; inhibition, % at 9.4 µM; 340,000 tested, 0.15% active; AID 504523; in the data active = inhibition above about 12%;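 note: human Keap1 Kelch domain with fluorescein labeled Nrf2 9mer peptide probe; higher means more block of Keap1 binding to Nrf2 peptide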
# Target sequence (Q14145 whole entry, looked up, the tested form may be a part): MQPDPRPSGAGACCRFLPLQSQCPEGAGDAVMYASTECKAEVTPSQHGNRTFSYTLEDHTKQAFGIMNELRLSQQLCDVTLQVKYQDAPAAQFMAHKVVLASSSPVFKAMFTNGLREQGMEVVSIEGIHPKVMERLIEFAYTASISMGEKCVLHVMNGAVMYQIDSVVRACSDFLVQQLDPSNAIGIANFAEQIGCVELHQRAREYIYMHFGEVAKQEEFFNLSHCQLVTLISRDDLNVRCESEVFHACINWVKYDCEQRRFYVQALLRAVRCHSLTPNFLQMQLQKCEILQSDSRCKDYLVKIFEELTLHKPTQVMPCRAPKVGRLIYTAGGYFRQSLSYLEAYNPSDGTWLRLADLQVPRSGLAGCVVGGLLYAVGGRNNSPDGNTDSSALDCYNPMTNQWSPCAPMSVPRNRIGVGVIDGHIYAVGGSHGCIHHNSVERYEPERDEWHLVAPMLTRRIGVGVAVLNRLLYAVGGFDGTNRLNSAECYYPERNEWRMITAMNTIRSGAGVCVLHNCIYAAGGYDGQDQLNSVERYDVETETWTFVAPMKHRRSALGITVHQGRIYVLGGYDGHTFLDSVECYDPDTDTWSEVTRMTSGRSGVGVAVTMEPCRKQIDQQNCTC
# LANA DNA inh – KSHV C-LANA DNA binding inhibition; MBP-C-LANA/FAM-LBS DNA binding, fluorescence polarization; inhibition, % at 9 µM; 340,000 tested, 0.078% active; AID 504423;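 active = highest replicate inhibition at or above 60% at 9 µM, even if other replicates fall short; inactive = all replicates below 60% inhibition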
# Keap1 Kelch bind – binders of human Keap1 Kelch domain | shares compounds with Keap1 Nrf2 FP | Keap1 Kelch thermal shift, delta Tm; stronger effect = higher value | max delta Tm, degrees C | 400 tested, 8% active; in the data active = max delta Tm above about 0.48 degrees C
# Sypro dye melt – dye artifact in Keap1 thermal shift counter-screen; shares compounds with Keap1 Nrf2 FP; AID 651858; Sypro Orange dye-only thermal melt, no protein, delta Tm; top dose 26 µM; 140 tested, under 10 active; delta Tm, degrees C (concentration not given with the values);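 active = at highest dose tested, delta Tm positive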
# A number is an active result; 0 = inactive; - = not tested or not shown.
SMILES,RTF Ca sens act,LANA-H2B inh,RTF Ca sens inh,Keap1 Nrf2 FP,LANA DNA inh,Keap1 Kelch bind,others
COc1ccc(N=Nc2nc3ccc(Br)cc3n2C)cc1,132,88,0,48,70,0,
O=S(=O)([O-])CCC[n+]1c(SCCCS(=O)(=O)O)sc2ccc(Cl)cc21,0,0,0,21,0,0,Sypro dye melt=0
CCN1C(=O)/C(=C/C=C2\C=CN(CC)c3ccccc32)SC1=S,0,0,0,0,0,-,
CNC(=O)C1CC(=O)N(c2ccc(OCC(=O)Nc3ccc(F)cc3)cc2)C1 (stereo not given),0,-,0,30,0,0,Sypro dye melt=0
O=C(NCc1ccc(Cl)cc1)c1cc(=O)[nH]c2ccccc12,0,0,0,59,0,0,
CC/C(=C/c1sc2ccc(C)cc2[n+]1CCCS(=O)(=O)[O-])SC,-,0,-,-,-,-,
Fc1ccc(C2=CC(c3ccc(Br)o3)n3ncnc3N2)cc1 (stereo not given),172,0,0,36,64,0,
C[C@H](NC(=O)c1ccc(Cl)cc1)C(=O)NCCc1ccc(S(N)(=O)=O)cc1,0,0,0,0,0,-,
CSCCC(NS(=O)(=O)c1ccccc1F)C(=O)NCc1cccnc1 (stereo not given),0,0,0,0,0,-,
CCCc1cc(NC(=O)COC(=O)c2nccnc2N)n(-c2ccccc2)n1,0,0,0,57,0,0,
O=C1C(Cl)=C(NS(=O)(=O)c2ccc([N+](=O)[O-])cc2)C(=O)c2ccccc21,0,0,0,20,0,0.76,
O=C1c2cccc3c(N4CCCCC4)ccc(c23)C(=O)N1c1ccccc1O,73,0,0,16,0,0,
COc1ccc(/C=c2/sc3nc(-c4ccccc4)c(-c4ccccc4)n3c2=O)cc1,0,0,0,0,0,-,
C=CCn1c(O)c(CN2CCOCC2)c(C)c(C#N)c1=O,0,0,0,14,0,0,
CS(=O)(=O)N1CCCC(C(=O)Nc2ccc(F)cc2)C1 (stereo not given),0,0,0,0,0,-,
C=CCn1c(=O)/c(=C\c2ccsc2)s/c1=C(/C#N)C(=O)NCCN1CCOCC1,0,0,0,16,0,0,Sypro dye melt=0
Cc1ccc(NC(=O)c2ccc(Cl)c(S(=O)(=O)N3CCc4ccccc43)c2)nc1,0,-,0,0,0,-,
Cc1cccc(OCc2nnc(SC(C)C(=O)O)n2Cc2ccccc2)c1 (stereo not given),0,0,0,0,0,-,
Cc1cnc(NC(=O)Cc2ccc(S(=O)(=O)N3CCOCC3)s2)s1,0,0,0,13,0,0,
COc1cccc(/C=C/C(=O)OCC(=O)NC(=O)NC2CCCC2)c1,0,0,0,36,0,0,Sypro dye melt=0
Nc1nonc1OCCN1CCN(c2ccc([N+](=O)[O-])c3cccnc23)CC1,-,0,-,0,0,-,
Cn1c(=O)c2c(nc(Cl)n2CC(=O)NC2(C#N)CCCCC2)n(C)c1=O,0,0,0,0,0,-,
C/C(=N\NC(N)=S)C1=CCC2C3CC[C@H]4CC(O)CC[C@]4(C)C3CC[C@]12C (stereo not given in full),0,0,0,0,0,-,
CC(=O)Nc1c(N)c2ccccc2oc1=O,0,0,0,14,0,0,Sypro dye melt=0
N#Cc1cc([N+](=O)[O-])ccc1Oc1cccc(/C=N/NC(=O)c2cccc(Cl)c2)c1,0,0,0,0,0,-,
SMILES,RTF Ca sens act,LANA-H2B inh,RTF Ca sens inh,Keap1 Nrf2 FP,LANA DNA inh,Keap1 Kelch bind,others
CCOC(=O)N1CCN(Cc2ccccc2Cl)CC1,0,0,0,15,0,0,
O=C(NCCc1ccc(Cl)cc1)/C(=C/c1cccnc1)NC(=O)c1ccccc1,0,0,0,0,0,-,
O=C(COC(=O)c1cccc(S(=O)(=O)NCc2ccccc2)c1)NCC1CCCO1 (stereo not given),0,0,0,0,0,-,
CCNCC(=O)N1c2ccccc2CCc2ccc(NC(C)=O)cc21,0,0,0,0,0,-,
COc1ccc(OC)c(C(=O)c2coc3ccc(O)c(CN(C)C)c23)c1,0,0,0,19,0,0,
Cc1ccc(C2C3CN(C(C)C)CC=C3C(C#N)=C(N)C2(C#N)C#N)cc1 (stereo not given),136,0,0,23,0,0,
Nc1ccc([N+](=O)[O-])cc1C(=O)NNC(=O)c1ccco1,0,0,0,0,0,-,
CN(C)S(=O)(=O)c1cccc(C(=O)Nc2ccc3c(c2)CCC3)c1,0,0,0,0,0,-,
Cc1cc2nc3c(=O)[nH]c(=S)[nH]c3nc2cc1NC(=O)C(F)(F)F,65,0,0,27,0,0,
O=C(/C=C/c1ccccc1Cl)NCCCn1ccnc1,0,0,0,38,0,0,
Nc1c(-c2ccsc2)cnc2ncnn12,0,0,0,0,0,-,

# Screening results as filed in PubChem BioAssay.
